CHX counter = Cycloheximide Counterscreen for Small Molecule Inhibitors of Shiga Toxin | cell reporter, cycloheximide protein synthesis inhibition counterscreen | max response, % | 300,000 compounds, 12% hits; in the data active = max response mostly above about 13%, no sharp cut-off; inactive = mostly below about 14%; also: read at 38.3 µM for the half of the compounds with a filed dose
Shiga inhibitor = A qHTS for Small Molecule Inhibitors of Shiga Toxin; Vero cells, Shiga toxin protein synthesis inhibition reporter; inhibition, % at 38.7 µM; 290,000 compounds, 9.2% hits; in the data active = inhibition mostly above about 28%, no sharp cut-off; inactive = mostly below about 43%
NS1 function inh = qHTS Assay for Inhibitors of Influenza NS1 Protein Function | Potency, µM (highest dose often 46.1 µM) | 270,000 compounds, 0.4% hits | AID 2326, 2010; also: actives are rising curves; nearly all actives have a fitted effect of over 50% in size
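OD600 was taken as the measure of yeast growth restored by compound in an NS1-expressing S. cerevisiae strain. Cells had been washed out of glucose medium and diluted 1:100 into galactose -URA medium, pH 6.0.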
SARS PLpro yeast = qHTS of Yeast-based Assay for SARS-CoV PLP; S. cerevisiae expressing SARS-CoV PLpro, growth rescue; Potency, µM (top dose mostly 32.9 µM), hits mostly activators; 330,000 compounds, 0.19% hits; AID 485353, 2010; also: nearly all actives have a fitted effect of over 55% in size
Large screens that a line does not name were inactive. A selection: hits, their analogues and other compounds. The true share with any hit is near 12%. Unless noted, calls follow the shape of the full dose curve.

Cc1ccc(-n2nc3ccc(NC(=S)NC(=O)/C=C/c4ccco4)cc3n2)cc1	Shiga inhibitor 37
Cc1nc2ccc(NC(=S)NC(C)C)cc2nc1C	CHX counter 20
N/C(=N\OC(=O)COc1ccc(Br)cc1Cl)c1ccncc1	CHX counter 88, Shiga inhibitor 121
O=C(c1ccc(OC2CCN(Cc3ccccn3)CC2)cc1)N1CCCCO1	none
CC(C)(Oc1ccc(Cl)cc1)C(=O)N1CCN(C(=O)c2ccco2)CC1	none
CN(Cc1ccccc1)C(=O)CCS(=O)(=O)c1cc2c(cc1Cl)NC(=O)CO2	none
C=CCNC(=S)NNC(=O)c1ccc(C)c(Cl)c1	none
N/C(=N/OC(=O)c1ccccc1Cl)c1nonc1N	CHX counter 38.1, Shiga inhibitor 90.1 (no result: NS1 function inh)
O=C(CSC1=NCCS1)N1CCc2ccccc21	CHX counter 41.1, Shiga inhibitor 178.3
Cc1cccc(NC(=O)/C=C/c2ccc(Cl)cc2)n1	CHX counter 35.1, Shiga inhibitor 65.4
COc1ncnc2c1oc1ccccc12	CHX counter 48.3, Shiga inhibitor 111.9
COc1cccc(/C=N/NC(=O)CNC(=O)C(c2ccccc2)c2ccccc2)c1O	CHX counter 37.5, Shiga inhibitor 70.5
O=C(NN1CCOCC1)c1ccc(Cl)c([N+](=O)[O-])c1	CHX counter 26.6, Shiga inhibitor 61.5
Cc1cc(C)c(C)c(OCC(=O)O/N=C(\N)c2ccccn2)c1	none
O=C(NNc1ncnc2c1cnn2-c1ccc(F)cc1)c1cccs1	none (no result: NS1 function inh)
CCOC(=O)C1=C(CCl)NC(=O)NC1c1ccc2c(c1)OCO2 (configuration not stated)	none (no result: Shiga inhibitor)
COc1ccccc1C(=O)NNC(=O)c1ccc(NS(=O)(=O)c2cccs2)cc1	none
Cn1c(N)c(C(=O)Nc2c(Cl)cccc2Cl)sc1=S	none
C[C@H](NC(N)=O)C(=O)Nc1ccc2c(c1)OCO2	CHX counter 23.4
Cc1cc2oc(=O)cc(CN3CCC(C)CC3)c2c(C)c1Cl	none
COc1ccc(-c2csc(Nc3cccc(C)n3)n2)cc1	CHX counter 38, Shiga inhibitor 71
C/C(=N/NC(=O)c1ccc2c(c1)OCCO2)c1ccc([N+](=O)[O-])cc1	CHX counter 15, Shiga inhibitor 21
O=C(/C=C/c1ccc(S(=O)(=O)NCc2ccco2)cc1)NCc1cccc(Cl)c1	CHX counter 28.9, Shiga inhibitor 46.0
O=C(COC(=O)c1ccc2ncsc2c1)Nc1cc(Cl)ccc1F	none (no result: CHX counter, Shiga inhibitor, NS1 function inh)
Cc1nc(Nc2c(Cl)cccc2Cl)sc1C(=O)Nc1ccccc1	CHX counter 19, NS1 function inh inconclusive, SARS PLpro yeast inconclusive
O=C(CC1N=C2c3ccccc3N=C(SCc3ccc(Cl)cc3)N2C1=O)NCc1ccco1 (configuration not stated)	CHX counter 20
Cc1ccsc1C(=O)Nc1ccc2c(c1)OCCO2	CHX counter 29, Shiga inhibitor 27
Cc1cc(C)c2c(CC(=O)O)c(C)[nH]c2c1	none
O=C(COC(=O)c1ccccc1F)Nc1ccc2c(c1)OCCO2	none (no result: CHX counter, Shiga inhibitor, NS1 function inh)
CCN(CC1CCCO1)C(=O)CCc1nnc(CCc2ccc(OC)cc2)o1 (configuration not stated)	CHX counter 25.4, Shiga inhibitor 48.1
CN(C)c1ccc(C(=O)Nc2ccc(CN3CCS(=O)(=O)CC3)cc2)cc1	CHX counter 36
COc1ccc(-c2csc(NC(=O)c3ccc(S(C)(=O)=O)cc3)n2)cc1	CHX counter 33, Shiga inhibitor 72
COc1cc(/C=N\NC(=O)CN2CCOCC2)ccc1OCC(=O)Nc1ccc(C)c(C)c1	CHX counter 14.2, Shiga inhibitor 35.0
Cc1ccnc(NC(=O)CCC2CCCCC2)c1	CHX counter 41.6, Shiga inhibitor 126.2
CCOC(=O)CSc1nc2cc(C(=O)N3CCC(C(N)=O)CC3)ccc2c(=O)n1C1CCCCC1	none (no result: NS1 function inh)
CC(C)(C)NC(=O)COC(=O)c1ccccc1Nc1ccc(SC(F)F)cc1	CHX counter 55, Shiga inhibitor 67
CC1(C)Cc2c(cnn2-c2ccc(F)cc2)C(NC(=O)CCn2cncn2)C1 (configuration not stated)	CHX counter 25
c1ccc(-c2nnc(CSc3nnc(-c4cccs4)o3)o2)cc1	none
C=CCn1c(Cc2c[nH]c3ccccc23)n[nH]c1=S	CHX counter 12.3, NS1 function inh inconclusive
COc1ccc(CNc2nc3nc(C)c(Cl)c(C)n3n2)cc1OC	none (no result: CHX counter, Shiga inhibitor, SARS PLpro yeast)
COc1ccc(O)c(C(=O)C2c3ccccc3C(=O)N2c2ccc(C)cc2)c1 (configuration not stated)	CHX counter 44, Shiga inhibitor 81
CC(C)Oc1ccc(Cn2c(=O)oc3ccccc32)cc1	none
CN=c1scc(-c2ccc([N+](=O)[O-])cc2)n1/N=C/c1ccco1	CHX counter 27.1, Shiga inhibitor 90.9
COc1cc(C(=O)NCc2ccc(-c3nc4ccccc4s3)cc2)cc(OC)c1OC	CHX counter 27, Shiga inhibitor 74
Cc1sc2ncnc(SCC(=O)c3cccs3)c2c1C	CHX counter 35, Shiga inhibitor 72
O=C(CCCOc1ccccc1)Nc1ccc(Cl)cn1	CHX counter 30, Shiga inhibitor 64 (no result: NS1 function inh)
CC(NC(=O)CCn1nc(-c2ccc(Cl)cc2)ccc1=O)c1ccccc1 (configuration not stated)	none (no result: NS1 function inh)
Cc1c(NC(=O)Nc2ccc3c(c2)OCO3)cccc1[N+](=O)[O-]	CHX counter 42, Shiga inhibitor 77
CCc1c(C)nc(SCC(=O)Nc2ccc3c(c2)OCCO3)[nH]c1=O	none
O=C(Nc1ccc(Oc2cccnc2)cc1)C1CCCCN1Cc1ccc(CO)o1 (configuration not stated)	none
COc1ccc(OC(=O)NCCc2ccccc2)cc1	CHX counter 33, Shiga inhibitor 62
O=C1CC(c2ccco2)CC(O)=C1C=NCCN1CCNCC1 (configuration not stated)	none
Cc1cc(C)nc(NC(=O)c2ccc(COc3ccccc3Cl)cc2)c1	none (no result: NS1 function inh)
COc1cccc(N=c2oc3cc(O)ccc3cc2C(=O)NCC2CCCO2)c1 (configuration not stated)	CHX counter 13
O=C(C[C@H]1C/C=C\CCCCC(=O)OC[C@H]2CCCN2C1=O)N[C@H](CO)Cc1ccccc1	none (no result: CHX counter, Shiga inhibitor, NS1 function inh)
CCN(CC)c1ccc(/C=N\NC(=O)c2cccc3cc[nH]c23)cc1	CHX counter 31.8, Shiga inhibitor 43.2
c1ccc2c(Nc3nc4c(s3)CCCC4)cccc2c1	CHX counter 45.1, Shiga inhibitor 111.9
Cc1ccc(-c2nc(NCc3ccc(F)cc3)n(S(C)(=O)=O)n2)cc1	none
COc1cc(C=C2C(=O)c3ccccc3C2=O)cc(OC)c1OC	none (no result: NS1 function inh)
COc1ccc(-c2csc(NC(=S)NC(=O)c3ccco3)n2)cc1Br	none
COc1cc(C(=O)NCc2ccc(-c3nc4ccccc4o3)cc2)cc(OC)c1OC	none (no result: SARS PLpro yeast)
Cn1cc(C=C2C(=O)Nc3cccnc32)c2ccccc21	CHX counter 30, Shiga inhibitor 32 (no result: NS1 function inh, SARS PLpro yeast)
CCN1CCN(c2ccc(S(=O)(=O)N3CCCC3)cn2)CC1	none (no result: NS1 function inh)
CCCCNC(=S)N1CCN(c2nc3ccccc3s2)CC1	none
CCc1sc(C(=O)Nc2nc(-c3ccccn3)cs2)cc1C	none (no result: CHX counter, Shiga inhibitor, NS1 function inh)
CCOc1ccc(C(=O)c2nc3c(n2O)CCCC3)cc1	CHX counter 23
COc1ccc(CCNC(=O)Cc2cc(OCc3ccccc3)c(OC)cc2[N+](=O)[O-])cc1OC	none
Cc1ccc(C(=O)N2CCCC(CCC(=O)NCc3ccccc3F)C2)cn1 (configuration not stated)	CHX counter 21

Source: PubChem
